The list is not random: actives were taken first. Their share in the collection is about 10%.
Six1-Eya2 blk: blocks human Six1 binding to Eya2; AlphaScreen GST-Six1/His-Eya2 binding, biochemical; hits give low values; activity change, % (test concentration not listed); actives 0.56% (n = 360,000); AID 651725; in the data active means activity change below about -65%; inconclusive means mostly about -30% to -63%; further: on the % scale 0 is the no-effect control and ±100 the full control effect
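GST-Six1 + His-Eya2 (5X stock: 250/500 nM); Tris pH 8.0, 300 mM NaCl, 0.05% BSA, 0.02% Tween 20; GSH donor/Ni acceptor beads; 1 h 37 °C dark; AlphaScreen readout.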
BAZ2B inh: inhibitors of human BAZ2B bromodomain; Q9UIF8; AlphaScreen BAZ2B-H3K14Ac peptide displacement; Potency, µM (series often up to 114 µM), for inactives: at the highest dose activity change, negative = inhibition, usual class: inhibitors; actives 4.4% (n = 360,000); further: potency means the concentration at half of the fitted maximal effect; on the % scale 0 is the no-effect control and ±100 the full control effect; nearly all actives have a fitted effect of over 60% in size
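In this displacement format the biotinylated H3(5-23) peptide acetylated at Lys14 serves as ligand at 50 nM, with BAZ2B at 50 nM in PBS pH 7.4 containing 0.01% Tween-20. Donor and acceptor beads are 10 ug/mL final.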
CtBP-E1A blk: inhibitors of CtBP/E1A interaction; AlphaScreen GST-E1A/His-CtBP binding, 1536-well; hits give low values; activity change, % (test concentration not listed); actives 0.49% (n = 340,000); in the data active means activity change below about -65%; inconclusive means mostly about -30% to -63%; further: on the % scale 0 is the no-effect control and ±100 the full control effect
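Protein mix (5X: 125 nM each GST-E1A, His-CtBP) was incubated with pinned compound 2 h at 37 deg C in dark, in 50 mM Tris pH 8.0 buffer with 300 mM NaCl. Glutathione donor and nickel acceptor beads followed; AlphaScreen signal read after 1 h.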
G9a block: G9a (human) methyltransferase inhibition | G9a H3K9 monomethylation, AlphaScreen, 2 h | Q96KQ7 | Potency, µM (top dose mostly 102 µM), for the others: top-dose activity, negative = inhibition, most hits filed as inhibitors | actives 8.8% (n = 350,000) | AID 504332; further: potency means the concentration at half of the fitted maximal effect; on the % scale 0 is the no-effect control and ±100 the full control effect; nearly all actives have a fitted effect of over 75% in size
Target sequence (Q96KQ7 913-1193 limits assumed): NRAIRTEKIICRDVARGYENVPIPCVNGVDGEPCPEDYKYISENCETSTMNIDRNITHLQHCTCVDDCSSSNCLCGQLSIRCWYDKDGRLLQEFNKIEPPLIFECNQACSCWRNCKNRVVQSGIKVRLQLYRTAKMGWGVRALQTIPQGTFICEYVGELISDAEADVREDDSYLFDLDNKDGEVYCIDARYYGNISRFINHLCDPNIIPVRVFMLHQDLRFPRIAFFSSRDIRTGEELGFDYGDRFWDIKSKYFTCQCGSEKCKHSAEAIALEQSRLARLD
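G9a (20 nM) was preincubated 15 min with compound, then reacted 2 h at room temperature with 500 nM biotin-H3K9 peptide and 20 µM SAM. Monomethyl-H3K9 detected by AlphaScreen using anti-H3K9me1 antibody.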
JMJD2A Tudor: JMJD2A Tudor domain (human) inhibition | Potency, µM (highest dose often 114 µM), for inactives: at the highest dose activity change, negative = inhibition, actives largely listed as inhibitors | actives 4.4% (n = 390,000) | AlphaScreen JMJD2A-Tudor / H3K4me3 peptide binding | O75164; further: potency means the concentration at half of the fitted maximal effect; on the % scale 0 is the no-effect control and ±100 the full control effect; nearly all actives have a fitted effect of over 50% in size
HP1b binding inh: blocks HP1-beta chromodomain binding to methylated histone tails | P83916 | AlphaScreen HP1-beta / biotin-H3K9me3 peptide binding | Potency, µM (doses to about 114 µM), for the others: top-dose activity change, negative = inhibition, hits mostly inhibitors | actives 0.56% (n = 390,000) | AID 540317; further: potency means the concentration at half of the fitted maximal effect; nearly all actives have a fitted effect of over 70% in size
Target sequence (P83916 whole entry, looked up): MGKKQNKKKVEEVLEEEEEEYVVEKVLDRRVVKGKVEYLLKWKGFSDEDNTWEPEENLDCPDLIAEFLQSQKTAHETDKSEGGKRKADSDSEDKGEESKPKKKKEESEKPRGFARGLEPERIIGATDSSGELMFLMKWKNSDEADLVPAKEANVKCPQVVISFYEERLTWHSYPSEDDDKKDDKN
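HP1-beta protein (50 nM final) preincubated 30 min at room temperature with biotinylated H3(1-18)K9me3 peptide (50 nM) in PBS pH 7.4, 0.01% Tween-20, then compound added for 30 min. AlphaScreen streptavidin donor/nickel chelate acceptor beads (10 ug/mL final), 30 min dark, luminescence read.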
* marks the source's active call; other numbers are inactive results; ? = inconclusive; / = no result given; ! = repeats disagree; [ ] = another dose, or the depositor's remark. Unless noted, the call rests on the fitted dose curve; in most records, active means well fitted inhibition curve with a large enough effect; inconclusive means small, poorly fitted or top-dose-only effect; inactive means no such curve, though single readings can be large or run the other way.

SMILES	Six1-Eya2 blk	BAZ2B inh	CtBP-E1A blk	G9a block	JMJD2A Tudor	HP1b binding inh
CC(C)c1cc2c(c(O)c1O)[C@@]13CCCC(C)(C)C1CC2OC3=O (stereo partly drawn)	-7	-38%	-4	0.89µM*	40µM*	?
Nc1ccc2ccccc2c1N=Nc1ccccc1	-76*	/	-77*	/	13µM*	13µM*
N#Cc1ccc(OCC(=O)NNC(=S)NC(=O)C2CC2)cc1	-17	/	-13	/	28µM*	24%
Cc1ccc2nc(N3C(=O)C(O)=C(C(=O)c4ccco4)C3c3ccc(C)o3)sc2c1 (stereo not drawn)	-11	50µM*	-26	40µM*	10µM*	-8%[57 µM]
CCn1ncc(NC(=S)Nc2ccc(OC)c(OC)c2)c1C(N)=O	-24	79µM*	0	45µM*	?	0%
O=C(c1cn(CCOc2ccc(Cl)cc2)c2ccccc12)C1CCCCC1	/	15%	/	35%[59 µM]	19%	53%
CCN(CCCNC(=O)c1nn(-c2ccc(C)cc2)c(=O)c2c1c1ccccc1n2C)c1ccccc1	/	/	/	-4%[59 µM]	-9%	39%
O=C(CN(C(=O)CNS(=O)(=O)c1ccc(F)cc1)c1ccc(F)cc1)NCc1ccco1	-2	1%	-1	-28%	-5%	5%
Cc1sc(NC(=O)C2CCCO2)c(C#N)c1C (stereo not drawn)	-13	-27%	0	?	-20%	-7%
N#Cc1c(SCC(=O)Nc2cccc(F)c2)sc2c(O)cc(=O)[nH]c12	-13	-34%	23	?	-18%	14%
Cc1ccc(CN2CCSc3ccc(C(=O)NCc4cccnc4)cc32)cc1	-14	?	-8	?	40µM*	-5%
COc1ccc(N2CCN(C(CNS(=O)(=O)c3ccc4c(c3)OCCO4)c3ccco3)CC2)cc1 (stereo not drawn)	?	?	-11	7.9µM*	?	?
Cc1cc2nc3c(=O)[nH]c(=O)[nH]c3nc2c([N+](=O)[O-])c1N	-84*	50µM*	-82*	32µM*	45µM*	?
COc1ccc(C2C(C(C)=O)=C(O)C(=O)N2CCO)c(OC)c1 (stereo not drawn)	2	?	-2	50µM*	?	11%
S=c1nc[nH]c2c1cnn2-c1ccccc1	-1	-2%	/	/	-10%	40%
C/C(N)=C(/C#N)C(=O)COC(=O)COc1ccc(Cl)cc1C	9	-5%	1	50µM*	-15%	5%
Nc1nc(Nc2cc(F)cc(F)c2)nc(NC2CCCC2)n1	/	/	/	/	-18%	/
COc1ccc(/C(C)=N/NC(=O)c2ccncc2)cc1	1	-2%	/	-9%[59 µM]	-3%	/
O=C(COC(=O)c1ccccc1NCCO)NCc1cccs1	7	-1%	5	45µM*	?	-16%
COc1ccc(N2CCN(S(=O)(=O)CCNC(=O)c3ccco3)CC2)cc1	8	5%	-20	17%[2.33 µM]	-7%	12%
Cc1nn(CC(=O)N2CCC(C)CC2)c(=O)c2cc3occc3n12	/	2%	/	3%[59 µM]	4%	34%
CC(c1ccccc1)N1CCn2c(nc3cc(NC(=O)NC4CCCCC4)ccc32)C1 (stereo not drawn)	-2	10%	-12	35µM*	-24%	7%
COC(=O)[C@@H]1[C@H]2C[C@H]3c4[nH]c5ccccc5c4CCN3C[C@H]2CC[C@@H]1O	/	/	/	25%[59 µM]	/	/
CC(/C=N/n1c(-c2ccco2)n[nH]c1=S)=C\c1ccco1	-5	?	-1	1.4µM*	45µM*	?
COCCn1nnnc1C(c1ccccc1OC)N1CCN(C(=O)c2ccco2)CC1 (stereo not drawn)	11	-26%	-8	50µM*	?	52%
CCc1cc(C(=O)Nc2cc(S(=O)(=O)N(CC)CC)ccc2N2CCN(C)CC2)sc1C	-9	-10%	4	35µM*	-20%	49%
Cc1ccc2cc(CN(Cc3ccc4c(c3)OCO4)Cc3nnnn3Cc3ccco3)c(=O)[nH]c2c1	-22	?	-16	?	-17%	9%
